Most compounds without a hit are left out; they make up all but 3.2% or so of the library.
ANO1 activ: TMEM16A chloride channel activators or potentiators, primary screen, cell-based, HTS; Anoctamin-1 (Mus musculus), Q8BHY3; HEK293 TMEM16A/YFP-H148Q/I152L, iodide quench fluorescence; hits give low values; B-score at 10 µM; 340,000 tested, 0.3% active;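 active means fluorescence-ratio B-score plate-corrected deviation score at least 3 library SD below zero, with starting fluorescence score within 5 deviations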;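 further: channel opened by trigger with iodide after compound preincubation; score built on the fluorescence ratio of max minus min over baseline; more negative score means more quench and so TMEM16A activation or potentiation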
CHT allo act: CHT positive allosteric modulators, primary screen, cell-based, membrane potential dye, choline EC20; AID 488977, 2010; 310,000 tested, 0.49% active; B-score at 10 µM; CHT-expressing cells; hits give high values; LV-AA mutant CHT in HEK293 cells; High affinity choline transporter 1 (Homo sapiens), Q9GZV3;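 active means initial fluorescence not abnormally high and integrated response B-score, plate-corrected, over 3 SD above library mean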
Target sequence (Q9GZV3 whole entry, looked up): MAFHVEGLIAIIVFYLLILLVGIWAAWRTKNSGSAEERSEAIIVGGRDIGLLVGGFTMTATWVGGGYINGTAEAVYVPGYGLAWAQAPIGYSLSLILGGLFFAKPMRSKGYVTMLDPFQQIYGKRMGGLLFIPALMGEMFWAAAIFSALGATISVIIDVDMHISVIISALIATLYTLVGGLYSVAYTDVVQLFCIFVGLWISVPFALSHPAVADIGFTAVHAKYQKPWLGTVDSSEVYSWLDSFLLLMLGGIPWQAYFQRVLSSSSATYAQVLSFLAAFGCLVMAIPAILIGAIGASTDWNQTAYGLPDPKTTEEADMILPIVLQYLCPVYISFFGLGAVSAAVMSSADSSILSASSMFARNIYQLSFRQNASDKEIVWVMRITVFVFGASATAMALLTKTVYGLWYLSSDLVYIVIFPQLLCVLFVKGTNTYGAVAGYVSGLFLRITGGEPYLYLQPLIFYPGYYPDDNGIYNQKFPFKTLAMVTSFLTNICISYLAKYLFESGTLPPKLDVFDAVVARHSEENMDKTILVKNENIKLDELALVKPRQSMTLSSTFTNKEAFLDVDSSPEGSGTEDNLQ
CHT block: inhibitors of human choline transporter CHT. CHT-expressing cells, membrane potential dye, choline response; hits give low values. High affinity choline transporter 1 (Homo sapiens), Q9GZV3. AID 488975, 2010. 310,000 tested, 0.86% active. B-score at 10 µM;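 active means B-score over 3 SD under the library average, and starting fluorescence ratio not unusually high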;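 further: choline stimulus applied at its EC90 after an EC20 pre-addition; B-score computed on integrated fluorescence ratio after choline addition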
HDAC3 inhib: HDAC3 deacetylase inhibitors, primary screen, biochemical, fluorescence, cell-free homogeneous | Histone deacetylase 3 (Homo sapiens), O15379 | recombinant HDAC3, fluorogenic peptide/trypsin coupled | inhibition, % at 8.3 µM | 320,000 tested, 0.15% active | AID 2718, 2010; in the data active means inhibition above about 26%, passing the limit was not always enough
TMEM16A inh: TMEM16A chloride channel inhibitors, primary screen, cell-based, HTS | Anoctamin-1 (Mus musculus), Q8BHY3 | HEK293 TMEM16A/YFP iodide influx fluorescence, ionomycin | normalized B-score (activity score, 25-100; higher = stronger inhibition) at 10 µM | 310,000 tested, 1.2% active;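 active means ratio plate-corrected score three or more library SD toward inhibition, starting fluorescence score within five deviations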;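 further: score derived from kinetic fluorescence span divided by baseline fluorescence per well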
PHOSPHO1 inh: PubChem AID 1565. Phosphoethanolamine/phosphocholine phosphatase (Homo sapiens), Q8TCT1. recombinant PHOSPHO1, absorbance phosphatase assay. inhibition, % at 13.3 µM. 290,000 tested, 1.1% active; in the data active means inhibition above about 60%
CHT act confirm: CHT activators, confirmation, cell-based, membrane potential dye, duplicate. shares compounds with CHT allo act. CHT-expressing cells, membrane potential dye fluorescence (FDSS); % of choline EC20–EC90 response window; HEK293 expressing CHT LV-AA mutant; choline added at its EC20. activation, % at 10 µM. 2,500 tested, 91% active. AID 504833, 2011;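 active means primary screen active, with duplicate mean activation above negative control mean plus 3 SD, cut at about 11% in these data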
HEK293 MP dye: membrane potential response in parental HEK293 cells, counter-screen for CHT activator project, cell-based, membrane potential dye; AID 623908, 2012; shares compounds with CHT allo act; 2,500 tested, 62% active; ratio readout change at 10 µM, hits read low; membrane potential dye fluorescence (FDSS); measured after EC20 choline addition;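 active means duplicate-averaged ratio beyond 3 SD from buffer wells, up or down, though filed actives are nearly all decreases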
* hit, by the source's call; i = inactive; · = no result shown.

SMILES	ANO1 activ	CHT allo act	CHT block	HDAC3 inhib	TMEM16A inh	PHOSPHO1 inh	CHT act confirm	HEK293 MP dye
COc1ccc(CN2C(=O)[C@@H]3C(c4ccccc4Cl)=NO[C@@H]3C2=O)cc1	i	i	i	1	i	2	17*	i
Cc1ccc(S(=O)(=O)NNC(=O)Nc2ccc(Cl)cc2)cc1	i	i	i	0	i	18	·	·
CCOC(=O)CNc1c(-c2ccc(O)cc2)nc2ccccn12	·	i	i	-40	i	4	56*	-44*
Cn1ccnc1-c1nc2ccccc2[nH]c1=O	i	7.1*	i	0	i	-10	63*	-55*
COc1ccc(Br)cc1/C=N/NC(=O)c1cc(OC)c(OC)c(OC)c1	i	i	i	0	i	-3	·	·
CCOC(=O)CNC(=O)OC1CCN2Cc3ccccc3N=C12 (centres undefined)	i	i	i	-8	i	37	·	·
CN(C)c1ccnc(Nc2ccc(O)cc2)c1C#N	i	7*	i	-5	i	56	52*	-46*
COCc1cc(C)nc(SCC[N+](C)(C)CC(=O)Nc2ccccc2)c1C#N	i	i	i	2	i	16	37*	-28*
Cc1cccnc1NC(=O)/C=C/c1ccc2c(c1)OCO2	i	i	i	7	i	-11	44*	-40*
O=C(CNC(=O)c1ccccc1)NCCCSc1ccccc1	i	·	·	-2	·	·	·	·
Cc1cccn2c(=O)c3cc(C(=O)NCc4ccco4)c(=N)n(CCc4ccccc4)c3nc12	i	i	i	·	i	16	22*	-31*
Cc1cccc(-c2n[nH]c(=S)n2Cc2ccccc2)c1	i	i	i	4	i	3	·	·
O=C(CN1CCN(C(=O)CNC(=O)c2ccc3c(c2)OCO3)CC1)Nc1ccc(F)cc1	·	·	·	6	·	·	·	·
COC(=O)c1ccc2nc(C)cc(Nc3ccccc3C)c2c1	i	6.6*	i	12	i	48	44*	-44*
CCc1cc2c(N3CCN(c4ccccc4)CC3)ncnc2s1	i	i	i	-7	25*	12	16*	i
Cc1cccc(CN2CCC(CNC(=O)CSc3cc(=O)n(C)c4cc(Cl)ccc34)CC2)c1	i	6.4*	i	-4	i	-5	21*	i
CN(C)CC(C)(C)CNS(=O)(=O)c1ccc(Cl)cc1	i	i	i	-7	i	-2	·	·
Cc1oc(-c2cc(F)ccc2F)nc1CN1CCC(C(=O)N2CCOCC2)CC1	i	i	i	-6	i	22	·	·
C/C(=N\NC(=O)c1nn(C)cc1Br)c1ccncc1	i	7.3*	i	1	i	-9	17*	-37*
Cc1nn(C)c(C(=O)NNC(=O)Nc2cccc(C(F)(F)F)c2)c1Cl	i	i	i	0	i	13	·	·
COc1ccc(NC(=O)C(c2ccccc2)N2CCN(c3ccccn3)CC2)cc1Cl (centres undefined)	i	7.9*	i	0	i	-19	22*	i
Cc1ccc(NC2CCCCC2NS(=O)(=O)c2ccc(Cl)cc2)cc1 (centres undefined)	i	i	i	-3	i	-2	·	·
CCOC(=O)CN1NC2(CCCCCCC2)NC1=S	i	i	i	0	i	8	·	·
CCC(C)[C@H]1CNCCN1CCCc1cc(OC)c(OC)c(OC)c1 (some centres undefined)	i	i	i	10	i	·	·	·
CCn1c(-c2csc3ccccc23)n[nH]c1=S	i	i	i	0	i	-6	·	·
SMILES	ANO1 activ	CHT allo act	CHT block	HDAC3 inhib	TMEM16A inh	PHOSPHO1 inh	CHT act confirm	HEK293 MP dye
C/C(=N\NC(=O)c1nnn(-c2nonc2N)c1CN1CCC(C)CC1)c1cccc(Br)c1	i	i	i	-1	i	18	16*	i
Cn1c2ccc(F)cc2c2ncn(CCCN(CCO)CCO)c(=O)c21	i	i	i	-20	i	7	50*	-41*
Cc1ccc(N/C(N)=N/c2nc(CSc3nnc(C)s3)cc(=O)[nH]2)c(C)c1	i	6.9*	i	10	i	58	24*	i
CCc1c(C)c(C#N)c2nc3ccccc3n2c1NCc1ccco1	i	i	i	-19	i	13	11*	i
Cc1ccsc1C(=O)OCc1cc(=O)n2ccsc2n1	i	·	·	1	·	·	·	·
Cc1[nH]c2ccccc2c1Cc1n[nH]c(=S)n1C	i	i	i	1	i	-16	·	·
O=[N+]([O-])c1c(Nc2ccccc2O)ccc2nonc12	i	i	i	2	i	-1	·	·
O=C(Nc1ccccc1C(=O)OCn1nnc2ccccc2c1=O)c1ccco1	i	i	i	6	i	-2	·	·
CCCCCn1c(CN2CCN(C)CC2)nc2c1c(=O)n(C)c(=O)n2C	i	i	i	0	i	-28	46*	-36*
CC(=O)OCC(=O)C1CCC2C3CCC4=CC(=O)C=CC4(C)C3CCC12C (centres undefined)	i	·	·	·	·	·	·	·
Cn1c2ccccc2c2ncn(CCC3=CCCCC3)c(=O)c21	i	i	i	-9	i	0	·	·

Compound activity from PubChem.
